# Experimental data reported in PubChem BioAssay (NCATS).
# Inconclusive results are not listed. Calls of active or inactive are those of the source. Calls follow the shape of the dose curve; as a rule, active = well fitted cell-killing curve with a large enough effect; inconclusive = small, poorly fitted or top-dose-only effect; inactive = no such curve, though single readings can be large or run the other way.
# Assay: qHTS of pediatric cancer cell lines to identify multiple opportunities for drug repurposing: Primary screen for Rh41 cells (AID 1347108);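 also: luminescence drop marks cytotoxic hits; nearly all actives have a fitted effect of over 70% in size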
# Conditions: Rh41 rhabdomyosarcoma viability, CellTiter-Glo luminescence, 48 h; series mostly up to 46 µM; activity change, negative = cytotoxic: at the top concentration
# How it was run: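 Luminescence from CellTiter-Glo served as readout of metabolically active cells after 48 h compound exposure. Titrations: MIPE 11-point, from 0.78 nM; NPC 8-point, from 0.59 nM (final). Concentration-response curves came straight from the primary screen.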
row,Compound,"activity change, negative = cytotoxic"
1,CCCCC[C@H](O)C=C[C@H]1[C@H](O)CC(=O)[C@H]1CC=CCCCC(=O)O,26.6% (inactive)
2,NS(=O)(=O)c1cc(Cl)c(Cl)c(S(N)(=O)=O)c1,25.8% (inactive)
3,Oc1ccc(C=Cc2cc(O)cc(O)c2)cc1,4.4% (inactive)
4,CNc1nc(Nc2ccc(C(=O)N3CCOCC3)cc2OC)ncc1Cl,12.5% (inactive)
5,C#C[C@]1(O)CC[C@H]2[C@H]3CCc4cc(OC)ccc4[C@H]3CC[C@@]21C,13.9% (inactive)
6,CN(CC=CC#CC(C)(C)C)Cc1cccc2ccccc12,27.9% (inactive)
7,N#Cc1ccc(Oc2ccc3c(c2)COB3O)cc1,13.9% (inactive)
